# Compounds with a hit are over-represented: about 1.1% of the library has one in this group of screens.
# AmpC no deterg – inhibitors of E. coli AmpC beta-lactamase without detergent. AmpC nitrocefin hydrolysis, absorbance 480 nm, 0.0001% Triton. Potency, µM (doses to about 57.1 µM), inactives show at the highest dose activity change, negative = inhibition, most hits filed as inhibitors. 330,000 tested, 0.52% active. AID 485341;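 also: plate controls were no compound for no effect and no enzyme for full effect; nearly all actives have a fitted effect of over 20% in size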
# Target sequence (P00811 whole entry, looked up): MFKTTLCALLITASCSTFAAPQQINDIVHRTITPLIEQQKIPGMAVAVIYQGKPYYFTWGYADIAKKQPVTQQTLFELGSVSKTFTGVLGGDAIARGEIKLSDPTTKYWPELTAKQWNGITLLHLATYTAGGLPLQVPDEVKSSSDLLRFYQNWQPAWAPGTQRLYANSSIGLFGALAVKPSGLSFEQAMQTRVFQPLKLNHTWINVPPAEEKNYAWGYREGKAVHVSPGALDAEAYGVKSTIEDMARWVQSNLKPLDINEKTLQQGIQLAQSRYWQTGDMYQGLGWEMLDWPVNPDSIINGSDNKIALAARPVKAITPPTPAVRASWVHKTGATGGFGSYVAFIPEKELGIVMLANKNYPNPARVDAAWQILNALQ
#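 20 mM phosphate pH 7.0 + 0.01% (detergent screen) or 0.0001% Triton X-100; 5.3 nM AmpC reagent; cpd preinc 15 min RT; nitrocefin (800 uM stock) to start; A480 q20 s × 4 min; Activity was normalised to no-enzyme and no-compound control wells.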
# AmpC detergent – blocks E. coli AmpC beta-lactamase in detergent assay; P00811; AmpC hydrolysis of nitrocefin, absorbance 480 nm, 0.01% Triton; Potency, µM (series often up to 114 µM), without a hit: top-dose activity change, negative = inhibition, most hits filed as inhibitors; 370,000 tested, 0.041% active; AID 485294;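 also: 0% = no-compound wells and -100% = no-enzyme wells; nearly all actives have a fitted effect of over 25% in size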
#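 20 mM phosphate pH 7.0 + 0.01% (detergent screen) or 0.0001% Triton X-100; 5.3 nM AmpC reagent; cpd preinc 15 min RT; nitrocefin (800 uM stock) to start; A480 q20 s × 4 min; Activity was normalised to no-enzyme and no-compound control wells.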
# SARS PLpro yeast – blocks SARS-CoV papain-like protease in a yeast assay; S. cerevisiae expressing SARS-CoV PLpro, growth rescue; Potency, µM (highest dose often 32.9 µM), without a hit: at the highest dose activity, positive = growth rescue, actives largely listed as activators; 330,000 tested, 0.19% active; calls by dose curve; also: 0% is about no effect; nearly all actives have a fitted effect of over 55% in size
# FBPA Giardia inh – blocks Giardia fructose-bisphosphate aldolase activity; purified Giardia FBPA; 290,000 tested, 0.71% active; AID 2451; Potency, µM (highest dose often 59.6 µM), for inactives: at the highest dose activity, negative = inhibition, actives largely listed as inhibitors; also: % is scaled to controls: 0 for no effect and ±100 for the full control effect; nearly all actives have a fitted effect of over 55% in size
# Target sequence (A8B2U2 whole entry, looked up): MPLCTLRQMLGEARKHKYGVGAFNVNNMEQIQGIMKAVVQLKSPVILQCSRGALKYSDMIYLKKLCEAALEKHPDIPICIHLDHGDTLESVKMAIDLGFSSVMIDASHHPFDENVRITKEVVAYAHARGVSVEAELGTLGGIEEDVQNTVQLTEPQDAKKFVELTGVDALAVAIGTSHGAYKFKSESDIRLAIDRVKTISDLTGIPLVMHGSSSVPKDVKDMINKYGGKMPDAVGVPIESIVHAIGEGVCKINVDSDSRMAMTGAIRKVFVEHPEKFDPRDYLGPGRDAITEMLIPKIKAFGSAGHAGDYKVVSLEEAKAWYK
#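 Giardia FBPA (40 nM reagent) was preincubated 10 min at RT with compound (up to 57.5 uM final), then substrate plus GAPDH/TPI/NAD/arsenate coupling system with diaphorase/resazurin was added; resorufin fluorescence (525/598 nm) was read after 20 min.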
# * hit, by the source's call; ? = inconclusive; . = not tested or not shown; [ ] = remark or other dose. Unless noted, calls follow the shape of the dose curve; as a rule, active = well fitted curve in the direction sought with a large enough effect; inconclusive = small, poorly fitted or top-dose-only effect, or another doubt; inactive = no such curve, though single readings can be large; an effect the other way counts as inactive or inconclusive. Potency is read from the fitted curve at half-maximal effect.
SMILES,AmpC no deterg,AmpC detergent,SARS PLpro yeast,FBPA Giardia inh
CC(=O)Nc1cccc(/C(C)=N/NC(=S)NC(C)C)c1,-16.4%,-14.7%,-1.2%,-9.7%
O=C(/C=C/c1ccc(F)cc1)NC(=S)NNC(=O)[C@H]1C[C@@H]1c1ccccc1,10µM*,-2.5%,14.1%,21.1%
NS(=O)(=O)c1ccc(NS(=O)(=O)c2ccc(NC(=O)c3ccc(-c4ccccc4)cc3)cc2)cc1,11.2µM*,-12.4%,3.4%,-8.5%
N#CCc1nc(C(c2ccccc2)c2ccccc2)no1,17.8µM*,-5.6%,2.3%,?
OCCN1CCN(C(=S)c2ccc(Cl)c(Cl)c2)CC1,6.0%,5.4%,-7.5%,12.6µM*
CC(=O)Oc1cc(-c2coc3cc(OC(C)=O)c(OC(C)=O)c(OC(C)=O)c3c2=O)cc(OC(C)=O)c1OC(C)=O,.,.,.,5.61µM*
O=C(NCCN1CCOCC1)c1ccc2c(c1)N(Cc1ccc(F)cc1)C(=O)CS2,44.7µM*,?,0.1%,3.0%
CCOC(=O)c1c(NC(=O)Cc2ccccc2)sc2c1CCN(CC)C2,113.5%,?,-11.7%,?
CCC(Oc1ccccc1)C(=O)Nc1cc(C)on1 (configuration not stated),?,-16.8%,-2.2%,3.8%
O=C(Sc1cccc2cccnc12)c1ccc(F)cc1,-28.5%[11.4 µM],-17.8%,-1.3%,?
Nn1cnnc1N/N=C\c1ccc(-c2ccccc2[N+](=O)[O-])o1,-20.7%,-10.8%,-23.8%,1.77µM*
C=C1N(C)c2cc([N+](=O)[O-])c(N)cc2C1(C)C,-42.2%,2.7%,0.5%,4.46µM*
COc1ccc(C2=Nn3c(nnc3-c3ccccc3O)SC2)c(OC)c1,.,.,.,-2.8%
O=C(CN1C(=O)NC2(CCCCC2)C1=O)Nc1cc(C(F)(F)F)ccc1N1CCCCC1,-1.7%,-0.6%,-1.4%,.
Cc1cc(C(=O)CSc2nncs2)c(C)n1-c1ccc2c(c1)OCO2,0.282µM*,?,-9.1%,-17.2%
CCc1cccc(-n2c(=O)c3cccnc3n2CC(=O)NCc2ccc(C)cc2)c1,.,2.9%,.,.
CCOc1ccc(C(=O)NC(=S)NC2CCCC2)cc1[N+](=O)[O-],10µM*,?,8.0%,-9.7%
Cc1ccccc1C(=O)Nc1nc2c(s1)CC(C(C)(C)C)CC2 (configuration not stated),.,16.7%,.,.
O=S(=O)(c1ccccc1Br)N(Cc1ccccc1)Cc1ccco1,.,.,.,1.3%
O=C(O)CSc1cc(NS(=O)(=O)c2ccc(Cl)cc2)c2ccccc2c1O,-45.8%,4.7%,-12.0%,3.98µM*
CCC(OC(=O)C(NC(=O)c1ccccc1)c1ccccc1)C(=O)Nc1cc(C)on1 (configuration not stated),-14.4%,?,22.4µM*,-2.1%
CCc1cccc2c(C(=O)CSc3nncn3-c3ccccc3OC)c[nH]c12,-4.3%,?,12.6µM*,9.0%
CN(C)S(=O)(=O)c1ccc(C(=O)N2CCN=C2SCc2cccnc2)cc1,22.2%,-12.7%,20µM*,-0.4%
Cc1cc(NC(=O)Cc2ccccc2)nc2c1c(=O)oc1ccccc12,6.31µM*,?,-8.0%,2.2%
O=C(O)C1Nc2c(Cl)cc(Cl)cc2C2C=CCC12 (configuration not stated),12.6µM*,?,7.2%,7.0%
SMILES,AmpC no deterg,AmpC detergent,SARS PLpro yeast,FBPA Giardia inh
Cc1[nH]c2ccc(-c3n[nH]c(=S)n3-c3ccccc3)cc2c1C,-46.7%,-6.7%,-0.4%,13.4%
CCOc1cc(CNc2ccc(N3CCCCC3)cc2)cc(Br)c1OCC(=O)NC(C)(C)C,58.5%,1.2%,-28.5%,-7.3%
CCS(=O)(=O)n1nc(-c2ccco2)nc1SC,.,-13.2%,.,28.2µM*
O=C(O)c1cccc2c1NC(C(=O)O)C1CC(Sc3ccccc3[N+](=O)[O-])C(Cl)C21 (configuration not stated),-51.2%,39.8µM*,15.4%,-19.0%
Cc1ccc(NS(=O)(=O)c2ccc(Br)s2)nc1,1.7%[2.29 µM],-4.7%,4.2%,7.92µM*
CC1=CC(=O)c2c(O)ccc(O)c2C1=O,14.1µM*,?,0.3%,?
Cc1ccccc1C(=O)NC(=S)Nc1ccccc1C(=O)O,-11.9%,-1.9%,0.2%,-4.8%
Cc1ccn2c(NCc3ccc4c(c3)OCO4)c(-c3ccc(O)cc3)nc2c1,-3.8%,?,7.94µM*,0.8%
Cc1cc(C(=O)CSc2nnnn2-c2ccccc2)c(C)n1-c1ccc2c(c1)OCO2,-41.9%,3.9%,6.7%,-9.9%
CC[C@H](C)[C@H](NC(=O)[C@@H](NC(=O)CNC(=O)[C@@H](N)CC(C)C)[C@@H](C)O)C(=O)N1CCC[C@H]1C(=O)NCC(=O)O,.,.,.,-0.2%
CCC(=O)NCCCCCCCCCNC(=O)CC,-14.0%,-0.3%,-14.0%,4.3%
C=C(C)C1CC=C(C)/C(=N/Nc2ccccc2[N+](=O)[O-])C1 (configuration not stated),-14.7%,-3.9%,14.9%,-0.8%
CN1CCCN(Cc2ccc(Cl)cc2Cl)CC1,-0.2%,-3.9%,-3.7%,19.9µM*
Cc1ccc2ccc(C(Nc3cccc(C(F)(F)F)c3)c3cccnc3)c(O)c2n1 (configuration not stated),2.3%,-5.2%,10µM*,-1.3%
N#Cc1ccc(-c2ccco2)nc1SCC(=O)c1ccc(Cl)cc1,10µM*,-0.1%,1.6%,20.2%
N#CC(C#N)=Cc1cc(O)c(O)c(O)c1,.,.,.,15.8µM*
Cc1[nH]c2ccc(-c3n[nH]c(=S)n3Cc3ccccc3)cc2c1C,11.2µM*,-1.1%,1.5%,8.1%
CC1C(NC(=O)/C(=N/OC(C)(C)C(=O)O)c2csc(N)n2)C(=O)N1S(=O)(=O)O (configuration not stated),.,.,.,-10.7%
Cc1ccc(OCC(=O)Nc2ccc3c(c2)C(=O)NC3=O)c(C)c1,-17.0%,4.3%,-0.3%,.
O=Cc1ccccc1-n1cccn1,-6.5%,0.8%,2.0%,0.4%
